EBI2 block: antagonists of human EBI2 receptor; P32249; EBI2 beta-arrestin recruitment, luminescence, 7a,25-OHC stimulated; inhibition, % at 5 µM; actives 0.81% (n = 360,000); AID 651636; in the data active means inhibition above about 38%;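 further: enzyme fragment complementation signal reports receptor beta-arrestin coupling in cells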
Target sequence (P32249 whole entry, looked up, the tested form may be a part): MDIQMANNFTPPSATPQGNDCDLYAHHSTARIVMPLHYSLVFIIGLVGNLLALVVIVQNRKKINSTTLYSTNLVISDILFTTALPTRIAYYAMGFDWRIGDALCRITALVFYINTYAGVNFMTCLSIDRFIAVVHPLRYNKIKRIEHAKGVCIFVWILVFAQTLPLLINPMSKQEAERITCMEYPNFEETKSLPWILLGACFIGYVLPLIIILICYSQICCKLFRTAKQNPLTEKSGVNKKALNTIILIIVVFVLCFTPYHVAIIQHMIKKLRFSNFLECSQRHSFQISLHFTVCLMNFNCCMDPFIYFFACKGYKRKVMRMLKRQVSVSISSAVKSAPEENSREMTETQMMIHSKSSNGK
PfHsp90 set2: inhibits growth of yeast expressing Plasmodium falciparum Hsp90 | AID 504621 | S. cerevisiae expressing PfHsp90, BacTiter-Glo ATP, 48 h; yeast lacking PDR1 and PDR3 efflux regulators | inhibition, % at 9.4 µM | actives 0.32% (n = 310,000);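 active means every replicate shows inhibition above about 80%, whatever the replicate mean, limit read from the data; inconclusive means mean inhibition reaches the set limit but some replicate falls short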
tim23-1 inh: inhibits growth of tim23-1 mutant yeast. AID 463212. inhibition, % at 20 µM. S. cerevisiae tim23-1 growth, BacTiter-Glo luminescence, 24 h. actives 1.3% (n = 330,000);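 active means growth inhibition of the mutant yeast at or above 50%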;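 further: temperature-sensitive mutant grown at 25 °C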
tim10-1 inh: inhibits growth of tim10-1 mutant yeast. S. cerevisiae tim10-1 ts strain growth, BacTiter-Glo, 24 h. actives 2.2% (n = 330,000). inhibition, % at 20 µM. AID 463190;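 active means inhibition of at least 40%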;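 further: mutant grown at 25 °C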
TIM10 inh: growth inhibitors of TIM10 yeast strain; S. cerevisiae TIM10 strain growth, BacTiter-Glo luminescence, 24 h; inhibition, % at 10 µM; actives 1.4% (n = 330,000);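 active means inhibition of 40% or more at the single tested concentration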;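 further: wild-type TIM10 isogenic control strain grown at permissive 25 °C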
SKKanGAS inh: blocks kanamycin growth of S. pyogenes SKKanGAS strain; BacTiter-Glo, 6 h; inhibition, % at 7.5 µM; actives 1.3% (n = 300,000); AID 1662;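 active means mean replicate score, as percent of positive control median, at least 50; inconclusive means mean below 50 but one replicate at or above 50; inactive means mean and every replicate below 50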;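 further: strain carries kanamycin resistance gene driven by streptokinase promoter and grows in 40 µg/ml kanamycin; loss of luminescence reflects streptokinase promoter inhibition or plain growth inhibition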
tim23-1 conf: tim23-1 yeast growth inhibition, confirmed; AID 463218; actives 83% (n = 4,400); inhibition, % at 20 µM; S. cerevisiae tim23-1 growth, BacTiter-Glo luminescence, 24 h; shares compounds with tim23-1 inh;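 active means inhibition above about 39% in either of two replicate wells at 20 µM, limit read from the data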;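 further: temperature-sensitive tim23-1 mutant grown at 25 °C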
A number is an active result; - = inactive; ? = inconclusive; . = not tested or not shown. Only some compounds are listed: those with a hit (about 4.7% of all), similar ones and a draw of the others.

SMILES | EBI2 block | PfHsp90 set2 | tim23-1 inh | tim10-1 inh | TIM10 inh | SKKanGAS inh | tim23-1 conf
CCCCn1nnnc1C(CC)N1CCN(C/C=C/c2ccccc2)CC1 (stereo not drawn) | - | . | . | . | . | . | .
Cc1ccc(-c2nnc(N3CCCCC3)c3ccccc23)cc1 | - | - | 54 | - | - | - | 53
O=C(Oc1ccc(O)cc1)C12CC3CC(CC(C3)C1)C2 | - | - | 63 | - | - | - | 66
CCOC(=O)c1cnc(-n2nc(C)cc2C)nc1NCCc1ccccc1 | - | - | 50.5 | - | - | - | 57.9
Cc1c([N+](=O)[O-])cnc(Sc2ccccc2)c1[N+](=O)[O-] | - | - | 75 | - | - | - | 73
CCOc1ccc(-c2cccc(NC(=O)c3cccs3)c2)nn1 | - | - | 63 | - | - | - | 47
CCCCC(=O)N(C)c1c(CC)nc2c(OCC(=O)N(C)C)cccn12 | - | . | . | . | . | . | .
COc1ccc(-c2noc(CNC(=O)c3ccc4c(c3)OCO4)n2)cc1 | - | - | 52.7 | - | - | - | -
CCCCS/C(N)=N/N=C/c1ccccc1O | - | - | 58 | - | - | - | 66
CCOC(=O)C1CC(CN2C(=O)c3ccccc3C2=O)OC1=O (stereo not drawn) | - | - | . | . | . | . | .
O=C1/C(=C\c2cccs2)N=C(c2cccs2)N1Nc1ccccc1 | - | - | 66.2 | - | - | - | 40.7
COc1ccc2c(c1)c1ncn(CCN3CCCC3)c(=O)c1n2C | - | - | - | - | - | - | .
Cc1ccc2oc(=O)c(-c3ccc(O)cc3)c(C)c2c1 | - | - | 52 | - | - | . | 47
CCOC(=O)CSc1cc(CSc2ccccc2)nc(-c2ccccc2)n1 | - | . | - | - | - | - | .
CC1CCCCC1NC(=S)NC(=O)c1cccs1 (stereo not drawn) | - | - | 52 | - | - | - | 54
CCOC(=O)C1=NN(C(=O)c2ccco2)C2(CC2)C1 | - | - | - | - | - | - | .
CCOCc1c(C(=O)NCC(c2ccco2)N2CCCC2)oc2ccccc12 (stereo not drawn) | - | . | - | - | - | . | .
O=[N+]([O-])c1cc(-c2nnc(C34CC5CC(CC(C5)C3)C4)o2)cc([N+](=O)[O-])c1 | - | - | - | - | - | - | .
COCCNC(=O)/C(C#N)=C/c1ccc(OCc2ccc(F)cc2)cc1 | - | - | 56 | - | - | - | 48
Cc1ccc(-c2nnc(OCc3nc4ccccc4n3C)c3ccccc23)cc1 | - | - | 52.1 | - | - | - | 50.5
CCOC(=O)c1c(C)[nH]c(C(=O)COC(=O)c2ccc([N+](=O)[O-])o2)c1C | - | - | - | - | - | . | .
CC1CCc2c(N3CCC(O)CC3)c(F)cc3c(=O)c(C(=O)O)cn1c23 (stereo not drawn) | - | - | - | - | - | . | .
OCCCNCc1ccc(N(c2ccccc2)c2ccccc2)cc1 | - | - | - | - | - | - | .
COc1cc(/C=C/C(=O)c2ccc(NS(=O)(=O)c3ccc(C)cc3)cc2)cc(OC)c1O | - | - | . | . | . | - | .
Oc1c(C(Nc2cccc(C(F)(F)F)c2)c2ccncc2)ccc2cccnc12 (stereo not drawn) | - | 104 | 59 | - | - | 60 | 56
SMILES | EBI2 block | PfHsp90 set2 | tim23-1 inh | tim10-1 inh | TIM10 inh | SKKanGAS inh | tim23-1 conf
O=C(COC(=O)c1ccc(Cl)cc1O)NC(=O)C1CCCCC1 | - | - | - | - | - | - | .
CCOC(=O)c1cccc(NC(=O)c2cc3ccccc3o2)c1 | - | - | 58 | - | - | - | 52
Cc1ccc2[nH]cc(C(=O)CCl)c2c1 | - | - | 58.0 | - | - | - | 65.7
Cc1cccc(C)c1Nc1nnc(SCC(=O)c2ccc(Br)s2)s1 | - | - | 52.5 | - | - | - | 61.1
Cc1cc(C(=O)N/N=C/c2ccc([N+](=O)[O-])s2)c2ccccc2n1 | - | - | 65 | - | - | - | 59
CCCNC(=S)Nc1cc2oc3ccccc3c2cc1OC | - | - | 51.9 | - | - | - | 52.1
Cc1cc(C)cc(OCC(=O)N/N=C/c2ccc([N+](=O)[O-])o2)c1 | - | - | 51.8 | - | - | - | -
CCOc1ccc(-c2cccc(NC(=O)c3ccco3)c2)nn1 | - | - | 54 | - | - | - | -
CCCN(CC(=O)NC(=O)NCc1ccccc1)CC(=O)Nc1ccc(F)c(F)c1F | - | . | . | . | . | . | .
O=C(NC(=S)Nc1ccccc1N1CCOCC1)c1ccc(-c2ccccc2F)o1 | - | - | - | - | - | - | .
O=C(OCC(=O)C12CC3CC(CC(C3)C1)C2)c1ccc(O)cc1 | - | 99 | 63 | - | - | . | 61
CNc1ccc(Br)cc(C(=O)/C=C/c2cccc(Cl)c2Cl)c1=O | - | - | . | . | . | . | .
COc1cc(C(=O)OCC(=O)NCCC2=CCCCC2)ccc1OCC(C)C | - | - | - | - | - | - | .
Cc1csc2nc(O)c(C(=O)NCCC3=CCCCC3)c(=O)n12 | - | - | 66 | - | - | - | 44
O=C(Nc1ccc(-c2csc(Nc3ccc(Cl)cc3)n2)cc1)c1cccc(C(F)(F)F)c1 | . | . | - | - | - | - | .
COCCNC(=O)/C(C#N)=C/c1ccc(OCc2ccccc2)cc1 | - | - | 55 | - | - | - | 53
CC1(C)CC2CC(C)(CN2C(=O)c2cc(-c3ccc(O)cc3)on2)C1 (stereo not drawn) | - | - | 53 | - | - | - | 48
CCNC(=S)Nc1cc2oc3ccccc3c2cc1OC | - | - | - | - | - | - | .
COc1ccc(-n2nnnc2S(=O)(=O)Cc2ccc(C(=O)O)cc2)cc1 | - | . | - | - | - | - | .
CNC(=O)c1nc(C)n(-c2ccc(Cl)cc2Cl)n1 | - | - | - | - | - | - | .
Cc1nnc(SCC2=C(C(=O)O)N3C(=O)C(NC(=O)Cc4ccccc4)C3SC2)s1 (stereo not drawn) | - | - | - | - | - | . | .
CCOC(=O)CC1Sc2ccccc2NC1=S (stereo not drawn) | - | - | - | - | - | - | .
O=C(Nc1cccc(NC(=O)c2ccco2)c1)c1cccc(Br)c1 | - | - | 58 | - | - | - | 60
Nc1nc(COC(=O)c2ccco2)nc(Nc2ccccc2)n1 | - | . | . | . | . | . | .
COCCCNC(=O)c1cccc2c(-c3ccnn3C)coc12 | - | . | . | . | . | . | .
SMILES | EBI2 block | PfHsp90 set2 | tim23-1 inh | tim10-1 inh | TIM10 inh | SKKanGAS inh | tim23-1 conf
OC(CNCc1ccccn1)c1ccccc1 (stereo not drawn) | - | - | - | - | - | - | .
O=C(N/N=C/c1cc([N+](=O)[O-])ccc1O)c1cc(-c2ccccc2)nc2ccccc12 | - | - | 58 | - | - | 90 | 58
CC12CCC(C(=O)NCCCN3CCOCC3)(C(Br)C1=O)C2(C)C (stereo not drawn) | - | - | 94.8 | - | - | - | -
COc1ccc(C2=Cc3ccccc3C(CC(=O)C3CC3)N2c2ccc(-c3cc(OC)c(OC)c(OC)c3)cc2)cc1 (stereo not drawn) | - | . | . | . | . | . | .
COc1cccc(/C=C/C(=O)c2ccc3c(c2)OCO3)c1OC | - | - | 53.5 | - | - | . | 54.0
O=C(Nc1ccc(Cl)c(Cl)c1)c1csc(-c2ccccc2)n1 | - | - | - | - | - | - | .
Cc1cc(C)nc(/N=C(\N)Nc2ccccc2-c2ccccc2)n1 | - | - | - | - | - | - | .

High-throughput results as filed in PubChem BioAssay.
